# Reference: the supplement of paper PMC10981050
# Where “and” joins values, the source holds several entries; their conditions need not be identical. Equal values may be shown once. Where a name gives a salt, the structure may show the parent alone.
# Tests used:
# Assay in all cases: cell viability relative to vehicle control; higher = less cytotoxic
# Details in all cases: 10 µM
# K562 = system: K562
# How it was run: (§1)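 CRISPR-edited SRSF2 P95 mutant and isogenic wild-type clones of four leukaemia lines were screened against Selleck bioactive, kinase and epigenetic probe libraries, with identity-inconsistent compounds removed. Compounds were acoustically dispensed into 384-well plates at a single 10 µM dose, with 2000 cells in 50 µL medium per well. After 48 h, supernatant was removed and CellTiter-Glo luminescence was read. Viability was expressed as percent of the on-plate DMSO vehicle control, analysed in Genedata Screener.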
# MARIMO = system: MARIMO
# How it was run: as §1
# MOLM14 = system: MOLM14
# How it was run: as §1
# OCI-AML2 = system: OCI-AML2
# How it was run: as §1
Structure (SMILES),cell viability (K562; SRSF2 genotype: SRSF2 P95H/wt),cell viability (K562; SRSF2 genotype: SRSF2 wt/wt),cell viability (MARIMO; SRSF2 genotype: SRSF2 P95H/wt),cell viability (MARIMO; SRSF2 genotype: SRSF2 wt/wt),cell viability (MOLM14; SRSF2 genotype: SRSF2 P95H/wt),cell viability (MOLM14; SRSF2 genotype: SRSF2 wt/wt),cell viability (OCI-AML2; SRSF2 genotype: P95H/wt),cell viability (OCI-AML2; SRSF2 genotype: wt/wt)
"CCCCC1C(=O)N(c2ccccc2)N(c2ccccc2)C1=O [Phenylbutazone (Butazolidin, Butatron)]",98.1% and 102%,94.9%,97.2%,102%,98%,99.9%,106%,107%
CC(CCC(=O)NCCS(=O)(=O)O)C1CCC2C3C(O)CC4CC(O)CCC4(C)C3CCC12C (stereo not given) [Taurochenodeoxycholic acid],104% and 101%,99.3%,103%,108%,104%,104%,109%,97.8%
O=C(O)c1cc(=O)c2c(OCC(O)COc3cccc4oc(C(=O)O)cc(=O)c34)cccc2o1 [Disodium Cromoglycate],93.6%,95%,94.8%,98.5%,94%,94.4%,92.8%,99%
Cc1cc(N2CCCCC2)nc2ccccc12,97% and 102%,98.3%,93.6%,106%,98.8%,109%,96.6%,103%
CO/N=C(\C(=O)N[C@@H]1C(=O)N2C(C(=O)O)=C(Cn3ccc(=N)n3CCO)CS[C@H]12)c1csc(N)n1 [Cefoselis sulfate],95.5% and 104%,94%,92.6%,98%,100%,101%,103%,96.8%
Cc1cc2c(s1)Nc1ccccc1N=C2N1CCN(C)CC1 [Olanzapine (Zyprexa)],95.8% and 89.5%,90.7%,92.5%,102%,93.8%,95.8%,81.7%,92.2%
NC(=O)c1ncn([C@@H]2O[C@H](CO)[C@@H](O)[C@H]2O)c1N [AICAR (Acadesine)],109% and 107%,109%,101%,110%,107%,118%,93.1%,105%
CCN(CC)c1ccc2cc(C(=O)O)c(=O)oc2c1 [7-(Diethylamino)coumarin-3-carboxylic acid],112% and 101%,105%,95.4%,108%,98%,110%,100%,103%
CCc1cncnc1N1CCN(Cc2nc3ccc(C(F)(F)F)cc3[nH]2)CC1,72.3% and 72.8%,73.1%,66.4%,47.9%,57.4%,66.5%,32.3%,43.3%
CCCCC(CC)COC(=O)C(C#N)=C(c1ccccc1)c1ccccc1 (stereo not given) [Octocrylene],94.2% and 88.6%,97.5%,95.1%,107%,95.1%,98.5%,98.4%,99.9%
C[C@@H]1CC[C@@]2(OC1)O[C@H]1C[C@H]3[C@@H]4CC=C5C[C@@H](O[C@@H]6O[C@H](CO)[C@@H](O[C@@H]7O[C@@H](C)[C@H](O[C@@H]8O[C@@H](C)[C@H](O)[C@@H](O)[C@H]8O)[C@@H](O)[C@H]7O)[C@H](O)[C@H]6O[C@@H]6O[C@@H](C)[C@H](O)[C@@H](O)[C@H]6O)CC[C@]5(C)[C@H]4CC[C@]3(C)[C@@]1(O)[C@@H]2C [Chonglou Saponin VII],0.5% and 0.49%,0.46%,0.43%,0.55%,0.44%,0.46%,0.37%,0.47%
Nc1ccc(-c2cccc(C(=O)Nc3cnc4nc(N5CCOCC5)oc4c3)n2)cn1,96.8% and 100%,91.5%,98.3%,91.6%,86%,87.5%,103%,93.7%
Cc1cc(Nc2ncnc3ccc(NC4=NC(C)(C)CO4)cc23)ccc1Oc1ccn2ncnc2c1,87.4% and 89.8%,91.5%,82.5%,102%,88.2%,97.2%,64.9%,73.7%
N[C@@H](Cc1cc(I)c(Oc2cc(I)c(O)c(I)c2)c(I)c1)C(=O)O [L-Thyroxine],87.7% and 96.4%,101%,106%,114%,98.8%,106%,102%,114%
Cc1c(C(C)C)c(=O)n(-c2ccccc2)n1C [Propyphenazone (4-Isopropylantipyrine)],101% and 105%,97.5%,94%,105%,94.3%,101%,86.9%,97.4%
O=NO [Sodium Nitrite],107% and 104%,95.9%,99.9%,99.4%,96.4%,101%,97.8%,99.5%
Nc1cc(F)ccc1NC(=O)/C=C/c1cnn(C/C=C/c2ccccc2)c1,89.5% and 93.8%,83.6%,77.8%,100%,90.5%,94.2%,104%,87.4%
Cc1noc(C)c1-c1ccc(-c2cc(C(N)=O)c(NC(N)=O)s2)c(O[C@H]2CCNC2)c1,101%,93.8%,94.9%,103%,89.5%,99.7%,101%,105%
COc1cccc2cc(-c3nc([C@H]4CC[C@H](C(=O)O)CC4)n4ncnc(N)c34)[nH]c12,36.1% and 37%,32.9%,51.5%,47.1%,29.4%,24.9%,26.5%,27.5%
C[C@@H]1CN(CC(=O)Nc2ccc3c(c2)Cc2cccc(-c4cc(=O)cc(N5CCOCC5)o4)c2S3)C[C@H](C)O1,98.9% and 102%,99.1%,82.9%,86.9%,56.9%,55.8%,51.3%,64.2%

Structure (SMILES),cell viability (K562; SRSF2 genotype: SRSF2 P95H/wt),cell viability (K562; SRSF2 genotype: SRSF2 wt/wt),cell viability (MARIMO; SRSF2 genotype: SRSF2 P95H/wt),cell viability (MARIMO; SRSF2 genotype: SRSF2 wt/wt),cell viability (MOLM14; SRSF2 genotype: SRSF2 P95H/wt),cell viability (MOLM14; SRSF2 genotype: SRSF2 wt/wt),cell viability (OCI-AML2; SRSF2 genotype: P95H/wt),cell viability (OCI-AML2; SRSF2 genotype: wt/wt)
Cc1cnc(C(=O)NCCc2ccc(S(=O)(=O)NC(=O)NC3CCCCC3)cc2)cn1 [Glipizide (Glucotrol)],93.8% and 94.9%,91.6%,90.9%,104%,94.3%,92.5%,96.6%,97.4%
C[C@H]1O[C@@H](O[C@H]2CC[C@@]3(C)[C@@H](CC[C@]4(C)[C@@H]3C=CC3=C5CC(C)(C)CC[C@]5(CO)[C@@H](O)C[C@]34C)[C@]2(C)CO)[C@H](O[C@@H]2O[C@H](CO)[C@@H](O)[C@H](O)[C@H]2O)[C@@H](O[C@@H]2O[C@H](CO)[C@@H](O)[C@H](O)[C@H]2O)[C@H]1O [Buddlejasaponin IVb],96.5% and 97%,97.8%,98.4%,108%,98.3%,102%,101%,106%
"Cn1ccnc1S [Methimazole (Tapazole, Northyx)]",101% and 94.7%,95.5%,99.3%,99.8%,97.7%,97.6%,93.2%,100%
CCC(C)(Oc1ccc(C2(c3ccc(OC(C)(CC)C(=O)O)cc3)CCCCC2)cc1)C(=O)O (stereo not given) [Clinofibrate],95.4% and 93.2%,93.7%,92.4%,102%,93.8%,96.6%,90.4%,102%
Clc1ccc(C(Cn2ccnc2)OCc2ccc(Sc3ccccc3)cc2)c(Cl)c1 (stereo not given) [Fenticonazole nitrate],76.5% and 67.7%,63.8%,62.4%,78%,70.6%,73%,63.3%,69.1%
Clc1ccc(COC(Cn2ccnc2)c2ccc(Cl)cc2Cl)cc1 (stereo not given) [Econazole nitrate (Spectazole)],67.2% and 76.7%,70.1%,64.3%,71%,58.2%,73%,57.8%,52.4%
CC=C1C(=O)C[C@H]2[C@@H]3CCC4=CC(=O)CC[C@]4(C)[C@H]3CC[C@]12C [Guggulsterone E&Z],76% and 84.7%,79.3%,61.7%,72.3%,80.4%,89.3%,71.8%,76.7%
CNC(=O)c1nn(C)c2c1C(C)(C)Cc1cnc(Nc3ccc(N4CCN(C)CC4)cc3)nc1-2,34% and 36.5%,25.2%,21.4%,22.6%,16%,5.62%,13.8%,19.4%
CCNc1nc(Nc2cc(F)c(C(=O)N3CCOCC3)cc2OC)ncc1C(F)(F)F,102% and 98.9%,99.2%,93.3%,109%,90%,103%,87.8%,93.7%
OC[C@@H](O)CN1CCN(c2ccccc2)CC1 [Levodropropizine],90.9% and 91%,83.9%,85.1%,96.5%,92.5%,91.6%,94.5%,96%
CNC(=O)c1ccccc1Sc1ccc2c(/C=C/c3ccccn3)n[nH]c2c1 [Axitinib],8.75% and 13.3%,14%,57%,65.2%,29.5%,15.3%,36.9%,34%
Cc1cc(C)c2c(c1)[C@@H](N(Cc1cc(C(F)(F)F)cc(C(F)(F)F)c1)c1nnn(C)n1)CCCN2C[C@H]1CC[C@H](C(=O)O)CC1,89% and 90.3%,90.1%,104%,114%,95.4%,98.7%,101%,116%
CC(C)CCNc1ncccc1C(=O)N1CCN(Cc2ccccc2)CC1,103% and 100%,102%,93.8%,105%,96.9%,103%,103%,105%
CC(C)Oc1ccc2c(=O)c(-c3ccccc3)coc2c1 [Ipriflavone],88.2% and 88.5%,94%,85.2%,88.1%,110%,113%,71.6%,75.8%
C[C@@H]1O[C@@H](OC[C@H]2O[C@@H](Oc3cc(O)c4c(c3)O[C@H](c3ccc(O)c(O)c3)CC4=O)[C@H](O)[C@@H](O)[C@@H]2O)[C@H](O)[C@H](O)[C@H]1O [Eriocitrin],110% and 103%,108%,105%,100%,117%,110%,98.4%,94.6%
C[C@H](CCC(=O)O)[C@H]1CC[C@H]2[C@@H]3[C@H](O)C[C@@H]4C[C@H](O)CC[C@]4(C)[C@H]3C[C@H](O)[C@]12C [Cholic acid],94.2% and 93.3%,100%,91.6%,98%,98.9%,97.6%,98.5%,98.9%
CCn1cc(NC(=S)Nc2cc(Cl)ccc2OC)c(C(N)=O)n1,92% and 90.5%,89.8%,99.1%,99.4%,96.9%,95%,95.2%,92.5%
CN1CCN2c3ccccc3Cc3ccccc3C2C1 (stereo not given) [Mianserin HCl],92.5% and 97.9%,92.2%,83.7%,86.5%,93.5%,97.8%,91.2%,86.4%
COc1cc(C)c2c(=O)c(-c3ccccc3)coc2c1 [5-Methyl-7-methoxyisoflavone],101% and 95.6%,92.2%,85.2%,90.2%,97.1%,92.6%,93.4%,88.4%
Cc1c(Nc2ncccc2C(=O)O)cccc1C(F)(F)F [Flunixin meglumin],95.8% and 87.2%,93.9%,89.8%,96.2%,87.4%,89.4%,90.4%,101%
